In this assay the target is T1, CRBN, Q96SW2.
T1 chain: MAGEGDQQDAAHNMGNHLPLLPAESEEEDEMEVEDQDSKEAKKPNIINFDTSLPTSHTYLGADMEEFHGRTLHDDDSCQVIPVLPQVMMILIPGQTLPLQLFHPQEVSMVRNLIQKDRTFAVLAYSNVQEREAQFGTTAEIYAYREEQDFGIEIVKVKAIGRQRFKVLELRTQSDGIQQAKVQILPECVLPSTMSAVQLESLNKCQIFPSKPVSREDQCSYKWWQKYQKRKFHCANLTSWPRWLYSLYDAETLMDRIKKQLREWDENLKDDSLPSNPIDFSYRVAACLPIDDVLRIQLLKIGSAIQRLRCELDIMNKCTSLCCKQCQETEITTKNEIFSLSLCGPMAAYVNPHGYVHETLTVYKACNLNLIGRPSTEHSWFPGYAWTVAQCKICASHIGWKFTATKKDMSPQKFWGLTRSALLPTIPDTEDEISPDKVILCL
Nature of the assay: log2 fold change of degron read counts, EGFP-low vs EGFP+ sorted cells (limma voom), compound-induced degradation; higher = more compound-induced degradation of the degron-EGFP fusion; degrons are variants of IKZF1/3 zinc finger 2; compound dose not given here. The conditions noted are these: Jurkat, 18 h.

Setting [1] is: compound: compound 19 (5-tert-butyl-thalidomide).
[2] abbreviates: compound: compound 22 (5-morpholino-thalidomide).
The mark [3] stands for this setting: compound: compound 33 (diphenyl IMiD analogue).

The full ranking holds about 8,300 sequences; the median of “log2 fold change of degron read counts, EGFP-low vs EGFP+ sorted cells (limma voom), compound-induced degradation” is about -1.1, and the highest 2% start at about 3.2. This is one part of a sample in which the highest values are shown more often than they occur.
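Further: pooled lentiviral library of zinc finger degron-EGFP fusions in mCherry-positive Jurkat cells, FACS-sorted after compound exposure, with degron abundance counted by next-generation sequencing.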

B1: 46L_47W_49P_50I_52G_53F_54F_55C_67L_, Q9UKT9 (peptide)
chain: LWCPICGFFCTQKGNLLRHIKL
For the sequence B1, the “log2 fold change of degron read counts” value stood at 2.66 under setting [1], 3.04 under setting [2], 2.81 under setting [3] and 2.05 (compound: thalidomide).

B2: 46L_47H_49P_50I_52G_53F_54F_55C_67L_, Q9UKT9 (peptide)
chain: LHCPICGFFCTQKGNLLRHIKL
In the case of B2, the “log2 fold change of degron read counts” value was 2.35 under setting [1], 2.51 under setting [2], 2.79 under setting [3] and 2.23 (compound: thalidomide).

B3: 46L_47S_49P_50I_52G_53F_54F_55C_67L_, Q9UKT9 (peptide)
chain: LSCPICGFFCTQKGNLLRHIKL
For the sequence B3, the “log2 fold change of degron read counts” value stood at 2.05 under setting [1], 1.71 under setting [2], 2.64 under setting [3] and 2.39 (compound: thalidomide).

B4: 46L_47G_49P_50I_52G_53F_54F_55C_67L_, Q9UKT9 (peptide)
chain: LGCPICGFFCTQKGNLLRHIKL
On to B4, for which the “log2 fold change of degron read counts” value is, setting by setting: under setting [1], 3.27; under setting [2], 2.15; under setting [3], 2.31; (compound: thalidomide) 1.94.

B5: 46L_47C_49P_50I_52G_53F_54F_55C_67L_, Q9UKT9 (peptide)
chain: LCCPICGFFCTQKGNLLRHIKL
Turning to B5, the “log2 fold change of degron read counts” value amounted to 1.09 under setting [1], 1.75 under setting [2], 2.77 under setting [3] and 2.39 (compound: thalidomide).

B6: 46L_47A_49P_50I_52G_53F_54F_55C_67L_, Q9UKT9 (peptide)
chain: LACPICGFFCTQKGNLLRHIKL
Regarding B6, the “log2 fold change of degron read counts” value was determined as 3.31 under setting [1], 2.49 under setting [2], 2.27 under setting [3] and 2.24 (compound: thalidomide).

B7: 46F_47V_49N_50Q_52G_53A_54A_55F_67L_, Q9UKT9 (peptide)
chain: FVCNQCGAAFTQKGNLLRHIKL
Turning to B7, the “log2 fold change of degron read counts” value under setting [1] is -2.28, the “log2 fold change of degron read counts” value under setting [2] was -0.788, the “log2 fold change of degron read counts” value under setting [3] is -0.293 and the “log2 fold change of degron read counts” value (compound: thalidomide) was -0.146.

B8: 46F_47T_49N_50Q_52G_53R_54R_55F_67L_, Q9UKT9 (peptide)
chain: FTCNQCGRRFTQKGNLLRHIKL
In the case of B8, the “log2 fold change of degron read counts” value was -2.59 under setting [1], -2.14 under setting [2], -1.95 under setting [3] and -1.42 (compound: thalidomide).

B9: 46F_47H_49P_50I_52G_53R_54F_55F_67L_, Q9UKT9 (peptide)
chain: FHCPICGRFFTQKGNLLRHIKL
Consider B9, for which the “log2 fold change of degron read counts” value is, setting by setting: under setting [1], -0.744; under setting [2], -1.72; under setting [3], -0.739; (compound: thalidomide) -1.66.

B10: 46F_47K_49E_50I_52G_53A_54P_55F_67L_, Q9UKT9 (peptide)
chain: FKCEICGAPFTQKGNLLRHIKL
In the case of B10, the “log2 fold change of degron read counts” value was 2.99 under setting [1], 1.73 under setting [2], -0.501 under setting [3] and 2.51 (compound: thalidomide).

B11: 46F_47C_49E_50I_52G_53A_54P_55F_67L_, Q9UKT9 (peptide)
chain: FCCEICGAPFTQKGNLLRHIKL
For the sequence B11, the “log2 fold change of degron read counts” value by setting is: under setting [1], 3.63; under setting [2], 2.99; under setting [3], 1.57; (compound: thalidomide) 2.05.

B12: 46F_47S_49E_50I_52G_53A_54P_55F_67L_, Q9UKT9 (peptide)
chain: FSCEICGAPFTQKGNLLRHIKL
With B12, the “log2 fold change of degron read counts” value is, setting by setting: under setting [1], 3.54; under setting [2], 2.69; under setting [3], 1.29; (compound: thalidomide) 1.99.

B13: 46F_47C_49E_50Q_52G_53A_54P_55F_67L_, Q9UKT9 (peptide)
chain: FCCEQCGAPFTQKGNLLRHIKL
Regarding B13, the “log2 fold change of degron read counts” value was -0.706 under setting [1], -2.38 under setting [2], -1.75 under setting [3] and -1.28 (compound: thalidomide).

B14: 46F_47C_49E_50I_52G_53A_54D_55F_67L_, Q9UKT9 (peptide)
chain: FCCEICGADFTQKGNLLRHIKL
B14: the “log2 fold change of degron read counts” value is 0.103 under setting [1], -0.401 under setting [2], 0.273 under setting [3] and -0.00478 (compound: thalidomide).

B15: 46F_47S_49E_50I_52G_53A_54D_55F_67L_, Q9UKT9 (peptide)
chain: FSCEICGADFTQKGNLLRHIKL
For B15, the “log2 fold change of degron read counts” value is, setting by setting: under setting [1], 0.281; under setting [2], -0.67; under setting [3], -0.225; (compound: thalidomide) -0.832.

B16: 46F_47H_49N_50Q_52G_53R_54V_55F_67L_, Q9UKT9 (peptide)
chain: FHCNQCGRVFTQKGNLLRHIKL
With B16, the “log2 fold change of degron read counts” value was -1.76 under setting [1], -2.76 under setting [2], -1.72 under setting [3] and -1.87 (compound: thalidomide).

B17: 46F_47T_49P_50Q_52G_53A_54A_55F_67L_, Q9UKT9 (peptide)
chain: FTCPQCGAAFTQKGNLLRHIKL
For B17, the “log2 fold change of degron read counts” value is -0.476 under setting [1], 0.413 under setting [2], 1.73 under setting [3] and 0.798 (compound: thalidomide).

B18: 46F_47R_49E_50V_52G_53A_54M_55F_67L_, Q9UKT9 (peptide)
chain: FRCEVCGAMFTQKGNLLRHIKL
As to B18, the “log2 fold change of degron read counts” value runs as follows: under setting [1], -0.953; under setting [2], -0.985; under setting [3], 0.652; (compound: thalidomide) 0.605.

B19: 46F_47E_49D_50I_52G_53A_54K_55F_67L_, Q9UKT9 (peptide)
chain: FECDICGAKFTQKGNLLRHIKL
In the case of B19, the “log2 fold change of degron read counts” value under setting [1] is -0.727, the “log2 fold change of degron read counts” value under setting [2] was -2.12, the “log2 fold change of degron read counts” value under setting [3] is -2.83 and the “log2 fold change of degron read counts” value (compound: thalidomide) was 0.61.

B20: 46F_47M_49D_50I_52G_53A_54K_55F_67L_, Q9UKT9 (peptide)
chain: FMCDICGAKFTQKGNLLRHIKL
For B20, the “log2 fold change of degron read counts” value was -0.74 under setting [1], -1.21 under setting [2], -0.567 under setting [3] and -0.432 (compound: thalidomide).

B21: 46F_47K_49D_50I_52G_53A_54K_55F_67L_, Q9UKT9 (peptide)
chain: FKCDICGAKFTQKGNLLRHIKL
Consider B21, for which the “log2 fold change of degron read counts” value is, setting by setting: under setting [1], -2.45; under setting [2], -3.31; under setting [3], -3.09; (compound: thalidomide) -2.29.

B22: 46F_47W_49D_50I_52G_53A_54K_55F_67L_, Q9UKT9 (peptide)
chain: FWCDICGAKFTQKGNLLRHIKL
B22: the “log2 fold change of degron read counts” value is 3.22 under setting [1], 3.7 under setting [2], 0.265 under setting [3] and -0.173 (compound: thalidomide).

B23: 46F_47N_49D_50I_52G_53A_54K_55F_67L_, Q9UKT9 (peptide)
chain: FNCDICGAKFTQKGNLLRHIKL
On to B23, for which the “log2 fold change of degron read counts” value reads like this: under setting [1], 0.554; under setting [2], -1.18; under setting [3], -2.65; (compound: thalidomide) -2.02.

B24: 46F_47Q_49D_50I_52G_53A_54K_55F_67L_, Q9UKT9 (peptide)
chain: FQCDICGAKFTQKGNLLRHIKL
B24: the “log2 fold change of degron read counts” value runs as follows: under setting [1], -0.69; under setting [2], 2.25; under setting [3], -0.885; (compound: thalidomide) 3.28.

B25: 46F_47I_49D_50I_52G_53A_54K_55F_67L_, Q9UKT9 (peptide)
chain: FICDICGAKFTQKGNLLRHIKL
On to B25, for which the “log2 fold change of degron read counts” value under setting [1] is -1.2, the “log2 fold change of degron read counts” value under setting [2] is 1.29, the “log2 fold change of degron read counts” value under setting [3] was -0.575 and the “log2 fold change of degron read counts” value (compound: thalidomide) was 0.898.

B26: 46F_47C_49D_50I_52G_53A_54K_55F_67L_, Q9UKT9 (peptide)
chain: FCCDICGAKFTQKGNLLRHIKL
With B26, the “log2 fold change of degron read counts” value runs as follows: under setting [1], 1.97; under setting [2], 1.65; under setting [3], -1.18; (compound: thalidomide) 0.858.

B27: 46F_47F_49D_50I_52G_53A_54K_55F_67L_, Q9UKT9 (peptide)
chain: FFCDICGAKFTQKGNLLRHIKL
Take B27: the “log2 fold change of degron read counts” value is, setting by setting: under setting [1], 3.35; under setting [2], 3.15; under setting [3], 0.231; (compound: thalidomide) -0.76.

B28: 46F_47Y_49D_50I_52G_53A_54K_55F_67L_, Q9UKT9 (peptide)
chain: FYCDICGAKFTQKGNLLRHIKL
B28: the “log2 fold change of degron read counts” value is 3.2 under setting [1], 3.32 under setting [2], 0.608 under setting [3] and -0.632 (compound: thalidomide).

B29: 46F_47T_49D_50I_52G_53A_54K_55F_67L_, Q9UKT9 (peptide)
chain: FTCDICGAKFTQKGNLLRHIKL
B29: the “log2 fold change of degron read counts” value is -0.131 under setting [1], 0.993 under setting [2], -1.38 under setting [3] and 0.963 (compound: thalidomide).

B30: 46F_47L_49D_50I_52G_53A_54K_55F_67L_, Q9UKT9 (peptide)
chain: FLCDICGAKFTQKGNLLRHIKL
As for B30, the “log2 fold change of degron read counts” value is, setting by setting: under setting [1], -0.855; under setting [2], -1.86; under setting [3], -1.23; (compound: thalidomide) 0.0222.

(Values after the supplement of paper PMC12645437, “Orthogonal IMiD-Degron Pairs Induce Selective Protein Degradation in Cells” (ACS Chemical Biology, 2025).)
